Reference: the supplement of paper PMC12282887
± gives the standard deviation of the averaged measurements.

What was measured:
Assay in all cases: promoter activity interaction Z-score (Lux/OD deviation from empty-vector control); higher = stronger promoter induction by the compound
[1] = test system: E. coli BW25113 acrABp lux reporter
Summary of the method: (§1)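 Low-copy luxCDABE promoter reporters were carried by E. coli BW25113, either wild type or lacking one of three genes, grown in 40 µl LB Lennox in 384-well plates at 37°C. Each compound was run at four 1:2 dilutions in biological duplicates, with OD600 and luminescence read every 30 min for 12 h. Integration used 0–8 h for wild type and 1–9 h for deletion strains, and wells under 10% of the median growth value were removed. Luminescence normalised to growth was fitted against a control, and the Z-transformed residual is the score.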

[2] = test system: E. coli BW25113 micFp lux reporter
Summary of the method: as §1

[3] = test system: E. coli BW25113 ompFp lux reporter
Summary of the method: as §1

[4] = test system: E. coli BW25113 robp lux reporter
Summary of the method: as §1

[5] = test system: E. coli BW25113 soxSp lux reporter
Summary of the method: as §1

[6] = test system: E. coli BW25113 tolCp lux reporter
Summary of the method: as §1

[7] = 0.063 µg/ml, genetic background: wild type
[8] = 0.063 µg/ml, genetic background: ΔmarA
[9] = 0.063 µg/ml, genetic background: Δrob
[10] = 0.063 µg/ml, genetic background: ΔsoxS
[11] = 0.13 µg/ml, genetic background: wild type
[12] = 0.13 µg/ml, genetic background: ΔmarA
[13] = 0.13 µg/ml, genetic background: Δrob
[14] = 0.13 µg/ml, genetic background: ΔsoxS
[15] = 0.25 µg/ml, genetic background: wild type
[16] = 0.25 µg/ml, genetic background: ΔmarA
[17] = 0.25 µg/ml, genetic background: Δrob
[18] = 0.25 µg/ml, genetic background: ΔsoxS
[19] = 0.5 µg/ml, genetic background: wild type
[20] = 0.5 µg/ml, genetic background: ΔmarA
[21] = 0.5 µg/ml, genetic background: Δrob
[22] = 0.5 µg/ml, genetic background: ΔsoxS

Structure (SMILES): CO[C@@]12[C@H](COC(N)=O)C3=C(C(=O)C(C)=C(N)C3=O)N1C[C@@H]1N[C@@H]12 [Mitomycin C]
- promoter activity interaction Z-score [1, 7]: 0.203 ± 0.26
- promoter activity interaction Z-score [1, 8]: -0.582 ± 1.1
- promoter activity interaction Z-score [1, 9]: 0.184 ± 0.69
- promoter activity interaction Z-score [1, 10]: 0.15 ± 0.32
- promoter activity interaction Z-score [1, 11]: -0.161 ± 0.0059
- promoter activity interaction Z-score [1, 12]: 1.65 ± 0.15
- promoter activity interaction Z-score [1, 13]: 0.0466 ± 0.51
- promoter activity interaction Z-score [1, 14]: 0.106 ± 0.043
- promoter activity interaction Z-score [1, 15]: 0.269 ± 0.076
- promoter activity interaction Z-score [1, 16]: 0.437 ± 0.76
- promoter activity interaction Z-score [1, 17]: -0.105 ± 0.42
- promoter activity interaction Z-score [1, 18]: -0.0948 ± 0.4
- promoter activity interaction Z-score [1, 19]: 0.332 ± 0.099
- promoter activity interaction Z-score [1, 20]: 1.08 ± 0.83
- promoter activity interaction Z-score [1, 21]: -0.0462 ± 0.55
- promoter activity interaction Z-score [1, 22]: 0.117 ± 0.79
- promoter activity interaction Z-score [2, 7]: 0.161 ± 0.24
- promoter activity interaction Z-score [2, 8]: 0.0738 ± 0.13
- promoter activity interaction Z-score [2, 9]: -0.0403 ± 0.002
- promoter activity interaction Z-score [2, 10]: 0.173 ± 0.094
- promoter activity interaction Z-score [2, 11]: -0.0611 ± 0.13
- promoter activity interaction Z-score [2, 12]: 0.273 ± 0.08
- promoter activity interaction Z-score [2, 13]: 0.135 ± 0.19
- promoter activity interaction Z-score [2, 14]: 0.423 ± 0.057
- promoter activity interaction Z-score [2, 15]: 0.189 ± 0.054
- promoter activity interaction Z-score [2, 16]: 0.0506 ± 0.14
- promoter activity interaction Z-score [2, 17]: -0.0293 ± 0.023
- promoter activity interaction Z-score [2, 18]: -0.0557 ± 0.14
- promoter activity interaction Z-score [2, 19]: -0.299 ± 0.0083
- promoter activity interaction Z-score [2, 20]: -0.029 ± 0.23
- promoter activity interaction Z-score [2, 21]: 0.266 ± 0.055
- promoter activity interaction Z-score [2, 22]: 0.362 ± 0.13
- promoter activity interaction Z-score [3, 7]: 0.468 ± 0.27
- promoter activity interaction Z-score [3, 8]: -0.243 ± 0.38
- promoter activity interaction Z-score [3, 9]: 0.492 ± 0.67
- promoter activity interaction Z-score [3, 10]: 0.619 ± 0.42
- promoter activity interaction Z-score [3, 11]: 0.0398 ± 0.41
- promoter activity interaction Z-score [3, 12]: 1.58 ± 1
- promoter activity interaction Z-score [3, 13]: 0.963 ± 0.14
- promoter activity interaction Z-score [3, 14]: 0.857 ± 0.077
- promoter activity interaction Z-score [3, 15]: 0.439 ± 0.22
- promoter activity interaction Z-score [3, 16]: -0.0015 ± 0.17
- promoter activity interaction Z-score [3, 17]: 1 ± 0.15
- promoter activity interaction Z-score [3, 18]: -0.0721 ± 0.25
- promoter activity interaction Z-score [3, 19]: 0.63 ± 0.16
- promoter activity interaction Z-score [3, 20]: 1.34 ± 1.3
- promoter activity interaction Z-score [3, 21]: 1.2 ± 0.71
- promoter activity interaction Z-score [3, 22]: 0.778 ± 0.46
- promoter activity interaction Z-score [4, 7]: 0.242 ± 0.52
- promoter activity interaction Z-score [4, 8]: -0.678 ± 0.028
- promoter activity interaction Z-score [4, 9]: 0.808 ± 0.56
- promoter activity interaction Z-score [4, 10]: -0.138 ± 0.57
- promoter activity interaction Z-score [4, 11]: 0.512 ± 0.4
- promoter activity interaction Z-score [4, 12]: 2.91 ± 0.44
- promoter activity interaction Z-score [4, 13]: 0.0783 ± 0.46
- promoter activity interaction Z-score [4, 14]: 0.758 ± 1.5
- promoter activity interaction Z-score [4, 15]: 1.16 ± 0.6
- promoter activity interaction Z-score [4, 16]: 0.136 ± 0.099
- promoter activity interaction Z-score [4, 17]: 0.453 ± 0.084
- promoter activity interaction Z-score [4, 18]: -0.883 ± 0.36
- promoter activity interaction Z-score [4, 19]: 1.05 ± 0.1
- promoter activity interaction Z-score [4, 20]: 0.91 ± 0.79
- promoter activity interaction Z-score [4, 21]: 0.226 ± 0.38
- promoter activity interaction Z-score [4, 22]: -0.0862 ± 0.5
- promoter activity interaction Z-score [5, 7]: 0.078 ± 0.11
- promoter activity interaction Z-score [5, 8]: -0.129 ± 0.16
- promoter activity interaction Z-score [5, 9]: -0.043 ± 0.0072
- promoter activity interaction Z-score [5, 10]: 0.00107 ± 0.095
- promoter activity interaction Z-score [5, 11]: -0.0775 ± 0.16
- promoter activity interaction Z-score [5, 12]: -0.0258 ± 0.096
- promoter activity interaction Z-score [5, 13]: -0.0896 ± 0.043
- promoter activity interaction Z-score [5, 14]: -0.0792 ± 0.22
- promoter activity interaction Z-score [5, 15]: 0.185 ± 0.009
- promoter activity interaction Z-score [5, 16]: -0.158 ± 0.067
- promoter activity interaction Z-score [5, 17]: 0.12 ± 0.092
- promoter activity interaction Z-score [5, 18]: -0.0761 ± 0.073
- promoter activity interaction Z-score [5, 19]: 0.163 ± 0.12
- promoter activity interaction Z-score [5, 20]: -0.1 ± 0.14
- promoter activity interaction Z-score [5, 21]: -0.0272 ± 0.011
- promoter activity interaction Z-score [5, 22]: 0.103 ± 0.21
- promoter activity interaction Z-score [6, 7]: 0.274 ± 0.61
- promoter activity interaction Z-score [6, 8]: -0.71 ± 0.23
- promoter activity interaction Z-score [6, 9]: -0.666 ± 0.03
- promoter activity interaction Z-score [6, 10]: 0.252 ± 0.77
- promoter activity interaction Z-score [6, 11]: 0.0384 ± 0.54
- promoter activity interaction Z-score [6, 12]: 0.367 ± 0.36
- promoter activity interaction Z-score [6, 13]: 0.81 ± 0.56
- promoter activity interaction Z-score [6, 14]: 0.264 ± 0.25
- promoter activity interaction Z-score [6, 15]: 0.00312 ± 0.045
- promoter activity interaction Z-score [6, 16]: -0.556 ± 0.81
- promoter activity interaction Z-score [6, 17]: 0.121 ± 0.86
- promoter activity interaction Z-score [6, 18]: 1.27 ± 0.93
- promoter activity interaction Z-score [6, 19]: 0.54 ± 0.56
- promoter activity interaction Z-score [6, 20]: -0.295 ± 0.4
- promoter activity interaction Z-score [6, 21]: 0.224 ± 0.11
- promoter activity interaction Z-score [6, 22]: 1.46 ± 0.25
